“And” between values parts separate entries of the source, which are not always exact repeats. Identical values can stand only once. Records with an inconclusive call do not appear. The source made the active and inactive calls. The call rests on the fitted dose curve; in most records, active means well fitted cell-killing curve with a large enough effect; inconclusive means small, poorly fitted or top-dose-only effect, or effect the other way; inactive means flat fitted curve, though single readings scatter.
On the % scale 0 is the no-effect control and ±100 the full control effect.

The first test in a line: qHTS assay for cell viability of HEK293 cells (AID 743288). Further: nearly all actives have a fitted effect of over 50% in size. As to conditions: ATP luminescence (CellTiter-Glo), 18 h, active compounds read low. In short, it runs like this:
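Parental HEK293 cells, 2,000 per well, preincubated at least 5 h at 37 C, then exposed to compounds in DMSO for 18 h at 37 C. Viability by CellTiter-Glo ATP luminescence after 30 min at room temperature.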
(In general: qHTS replaces the single test concentration by a dilution series.)
On to `C=Cc1ccccc1`, for which the max response is 4.36% (inactive) and 2.49% (inactive).
On the same count and under the same terms, to `CCCCCCCCCC(=O)O` belongs -4.02% (inactive) and 2.71% (inactive); to `CCCCCCCC/C=C\CCCCCCCC(=O)OC[C@@H](O)[C@H]1OC[C@H](O)[C@H]1O`, -9.48% (inactive).
Same read-out and setting: to `CN(C)Cc1ccccc1` belongs 0.0798% (inactive); to `O=C(O)CC(O)(CC(=O)O)C(=O)O`, -6.07% (inactive) and -4.96% (inactive) and -7.26% (inactive); to `COC(C)=O`, -4.96% (inactive).

The next test is described as follows: qHTS assay for cell viability of the p53RE-bla HCT-116 cell line (AID 743292). Further: nearly all actives have a fitted effect of over 55% in size. As to conditions: p53RE-bla HCT-116 viability, ATP luminescence, 16 h; series mostly up to 95 µM. In outline:
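Intracellular ATP of p53RE-bla HCT-116 cells measured by luciferase luminescence following 16 h compound incubation at 37 C; DMSO-only wells served as vehicle controls.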
For `C=Cc1ccccc1`, the outcome was inactive.
Still for that read-out and setting: under `CCCCCCCCCC(=O)O` stands “inactive”.
On to `CCCCCCCC/C=C\CCCCCCCC(=O)OC[C@@H](O)[C@H]1OC[C@H](O)[C@H]1O`, for which the compound was called inactive.
The same measure, in the same setting: to `CN(C)Cc1ccccc1` belongs “inactive”; to `O=C(O)CC(O)(CC(=O)O)C(=O)O`, “inactive”; to `CC(=O)S[C@@H]1CC2=CC(=O)CC[C@]2(C)[C@H]2CC[C@@]3(C)[C@@H](CC[C@@]34CCC(=O)O4)[C@H]12`, “inactive”.
The same measure, in the same setting: to `COC(C)=O` belongs “inactive”.

(Values after PubChem BioAssay (NCATS).)
